ssDAF12 agonist: S. stercoralis DAF-12 activation, primary screen | HEK293 ssDAF-12/GRIP1 lit1-tk-luc reporter, luminescence; % of 3 µM dafachronic acid response | activation, % at 6.8 µM | 1% of 370,000 active;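 active = activation above the mean over all tested compounds plus 3 SD, cut at about 0.9% in these data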;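 note: 0% = DMSO-only wells and 100% = 3 µM delta7-dafachronic acid wells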
GAA850 FXN act: frataxin GAA850 promoter activation | activation, % at 6 µM | HEK293 lucGAA850 FXN promoter luciferase reporter, 24 h; percent of 10 µM SAHA response | 0.56% of 360,000 active;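 active = activation above the average of all compounds screened plus 3 SD, cutoff fixed separately per campaign, cut at about 7.5% in these data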;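 note: 0% = DMSO wells and 100% = 10 µM SAHA wells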
DAX1 inh-1: inhibitors of DAX1 repression of SF-1 activated StAR promoter | AID 652010 | HEK293T StAR-luciferase reporter, SF-1/DAX-1 repression relief | 1.1% of 370,000 active | inhibition, % at 6.8 µM;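 active = inhibition above the mean over all tested compounds plus 3 SD, cut at about 3.6% in these data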;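 note: 0% = DAX-1 cells with DMSO and 100% = cells lacking DAX-1 with DMSO; higher inhibition means more luminescence from relief of DAX-1 repression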
hgDAF12 agonist: agonists of H. glycines DAF-12 nuclear receptor. HEK293 GAL4-hgDAF12 UAS-luciferase reporter, agonist luminescence; normalized to butyrate control. activation, % at 6.8 µM. 1.8% of 370,000 active. AID 687014;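 active = activation above a cutoff set at the mean of all screened compounds plus 3 SD, cut at about 10% in these data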;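 note: 0% = DMSO wells and 100% = sodium butyrate wells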
DAX1 inh-2: inhibitors of human orphan nuclear receptor DAX1 (NR0B1); P51843; 0.99% of 340,000 active; inhibition, % at 6.75 µM; HEK293 Gal4-DAX1 luciferase reporter, luminescence; AID 504766;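 active = inhibition above the mean over all tested compounds plus 3 SD, cut at about 4.2% in these data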;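 note: 0% = DAX1-transfected cells with DMSO and 100% = empty-vector control cells with DMSO; inhibition shows as a rise in luminescence from relieved DAX1 repression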
Target sequence (P51843 207-470 limits assumed): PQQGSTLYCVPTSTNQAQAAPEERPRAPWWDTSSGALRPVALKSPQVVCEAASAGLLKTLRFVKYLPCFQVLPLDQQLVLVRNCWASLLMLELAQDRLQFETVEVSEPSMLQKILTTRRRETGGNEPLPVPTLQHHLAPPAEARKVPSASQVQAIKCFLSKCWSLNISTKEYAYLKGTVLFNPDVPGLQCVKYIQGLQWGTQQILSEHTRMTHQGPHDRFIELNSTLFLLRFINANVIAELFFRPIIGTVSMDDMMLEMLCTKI
hcDAF12 agonist: activates DAF-12 receptor from parasite H. contortus; 1.4% of 370,000 active; AID 652067; HEK293 hcDAF-12 lit1-tk-luc reporter, luminescence; 0% DMSO, 100% Δ7-dafachronic acid; activation, % at 6.8 µM;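 active = activation above the mean of all tested compounds plus 3 SD, cut at about 5.5% in these data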;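 note: 100% = response to 3 µM Δ7-dafachronic acid high control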
LXR ag: counter-screen for hcDAF-12 agonists: agonists of human LXR-beta; activation, % at 6.8 µM; AID 743027; 3,400 tested, under 10 active; HEK293 Gal4-LXR tk-luc reporter, luminescence, 24 h; normalized: DMSO 0%, positive control 100%; shares compounds with hcDAF12 agonist;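 active = mean percent activation of the reporter above a cutoff set as the average over tested compounds plus their standard deviation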
Target sequence (P55055 whole entry, looked up, the tested form may be a part): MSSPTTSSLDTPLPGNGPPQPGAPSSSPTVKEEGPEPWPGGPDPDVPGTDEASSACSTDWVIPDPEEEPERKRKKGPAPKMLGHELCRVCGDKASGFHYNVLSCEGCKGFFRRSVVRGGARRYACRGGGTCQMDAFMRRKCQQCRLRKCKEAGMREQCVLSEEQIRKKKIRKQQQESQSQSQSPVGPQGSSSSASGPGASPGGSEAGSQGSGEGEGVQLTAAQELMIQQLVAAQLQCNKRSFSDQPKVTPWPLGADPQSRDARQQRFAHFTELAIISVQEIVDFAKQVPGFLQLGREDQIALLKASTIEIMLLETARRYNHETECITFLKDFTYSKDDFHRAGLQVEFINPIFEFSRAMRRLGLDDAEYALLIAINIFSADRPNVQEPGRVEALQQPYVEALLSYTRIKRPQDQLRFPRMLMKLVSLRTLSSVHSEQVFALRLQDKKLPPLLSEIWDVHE
hcDAF12 conf: confirmation of H. contortus DAF-12 agonists; shares compounds with hcDAF12 agonist; HEK293 hcDAF-12 lit1-tk-luc reporter, luminescence; % of Δ7-dafachronic acid response; activation, % at 6.8 µM; 61% of 3,400 active; AID 743032;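 active = mean activation across triplicate tests above the threshold derived from the earlier primary screen, cut at about 5.5% in these data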;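 note: 0% = DMSO only wells and 100% = 3 µM Δ7-dafachronic acid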
hgDAF12 ag: confirmation of H. glycines DAF-12 agonists | shares compounds with hgDAF12 agonist | HEK293 GAL4-hgDAF12 luciferase reporter, agonist mode; percent of butyrate response | activation, % at 6.8 µM | 80% of 3,300 active;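 active = mean activation over triplicate wells above the hit cutoff derived from the earlier primary screen, cut at about 11% in these data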;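 note: 0% = DMSO low control and 100% = 2 mM sodium butyrate high control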
LXR ag 2: activates human LXR-beta, counter-screen for DAF-12 agonists; shares compounds with hgDAF12 agonist; HEK293 Gal4-LXR luciferase reporter, 24 h; activation, % at 6.8 µM; 3,300 tested, under 10 active; AID 743051;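 active = mean activation of the triplicate above a set limit carried over from the primary screen, none filed active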
* hit, by the source's call; · = no result shown. Shown are actives, neighbours in structure and some others; about 4.5% of the full set was active somewhere.

SMILES | ssDAF12 agonist | GAA850 FXN act | DAX1 inh-1 | hgDAF12 agonist | DAX1 inh-2 | hcDAF12 agonist | hgDAF12 ag | LXR ag 2 | others
CCOc1ccc(NC(=O)Nc2cccc(C(=O)O)c2)cc1 | 0 | 4 | 2 | 8 | -5 | 3 | · | ·
Nn1c(SCC(=O)N2CCOCC2)nnc1-c1n[nH]c2c1CCC2 | -1 | · | 0 | 5 | · | 0 | · | ·
Cc1ccc(-c2csc(Nc3ccccn3)n2)cc1 | 2.2* | -1 | 2 | 16* | -3 | 8.2* | 19* | 1 | LXR ag=2;hcDAF12 conf=9.9*
Cc1ccc(NC(=O)N2CCCc3ccccc32)cc1 | -1 | 2 | 3 | 3 | 1 | 2 | · | ·
COc1cc(OC)c2c(=O)c(OC)c(-c3ccc(OC)c(OC)c3)oc2c1 | · | 0 | · | · | -1 | · | · | ·
COc1ccc(S[C@]2(C(=O)N3CCOCC3)CC(=O)N(C(=O)Nc3ccc(C)c(Cl)c3)[C@@H]2c2ccc(OC)cc2)cc1 | -1 | · | -2 | 2 | · | -2 | · | ·
CS(=O)(=O)N1CCCCC1c1cc(C(=O)Nc2cccc3c2CCCC3)no1 (stereo not given) | -1 | 1 | 0 | -1 | · | -3 | · | ·
O=C(NCc1ccccc1)[C@H]1CCCN1 | -1 | · | 1 | 0 | · | -1 | · | ·
Cc1cc(NC(=O)c2ccc(C(C)(C)C)cc2)no1 | 0 | 3 | 3 | 15* | 2 | 7.2* | 21* | 1 | LXR ag=2;hcDAF12 conf=5.6*
Cc1ccc(NC(=O)c2ccc(Cl)nc2)cc1 | 1.4* | 4 | 2 | 14* | 4 | 8.7* | 9 | 0 | LXR ag=0;hcDAF12 conf=8.2*
Cc1ccc(-c2cc(-c3ccccc3C)[nH]n2)c(O)c1 | 1 | 6 | 3 | 14* | 2 | 6.8* | 17* | 1 | LXR ag=1;hcDAF12 conf=5
COC(=O)[C@@]12CCCCC3=C1N(CCC3)C(=O)[C@H]2CC(=O)N1CCOCC1 | -1 | · | -1 | 0 | · | -3 | · | ·
CC(C)COc1ccc(-c2cc(C(=O)NN)[nH]n2)cc1 | 2.2* | 5 | 4.0* | 20* | 0 | 13* | 6 | 0 | LXR ag=0;hcDAF12 conf=3
COc1ccc(NC(=O)C2CCCN(S(=O)(=O)c3cnc[nH]3)C2)cc1 (stereo not given) | -1 | 2 | 0 | 0 | 2 | -1 | · | ·
COCCCN1C(=O)[C@H](CC(=O)NCc2cccs2)[C@]2(C(=O)OC)CCCCC=C12 | -1 | · | 1 | 0 | · | -1 | · | ·
Cc1cccc(-n2cc[nH]c2=S)c1 | -1 | 0 | 0 | 0 | 1 | 0 | · | ·
CN(C)c1ccc(C2NC(=O)c3ccccc3N2)cc1 (stereo not given) | 1 | 4 | 2 | 14* | 2 | 8.1* | 20* | 1 | LXR ag=2;hcDAF12 conf=8.3*
O=C(OC1CCCCC1)c1ccc(NC(=O)C2CCCCC2)cc1 | -2 | 2 | -1 | 0 | 0 | -1 | · | ·
COc1ccc(OC)c(CCNC(=O)c2cccc(NC(=O)C3=C(C)OCCS3)c2)c1 | -1 | 1 | 0 | -4 | 0 | -1 | · | ·
Cc1ccc(-n2nnnc2CN2CCCCC2)cc1 | -2 | 1 | 0 | -1 | 1 | -2 | · | ·
Cc1csc2ncc(C(=O)NCCc3ccccc3)c(=O)n12 | 1.9* | 1 | 3 | 14* | 2 | 8.7* | 9 | 0 | LXR ag=0;hcDAF12 conf=6.3*
Cc1ccc(-c2nnc(-c3ccccc3Br)o2)cc1 | 1.8* | 2 | 3 | 20* | 4 | 15* | 20* | 1 | LXR ag=1;hcDAF12 conf=10*
CN(C)C=Nc1ccc2nc3c(cc2c1)[nH]c1ccccc13 | 1.9* | 9.2* | 2 | 17* | 1 | 18* | 19* | 1 | LXR ag=1;hcDAF12 conf=13*
O=C(Nc1nc2ccc(Cl)cc2s1)c1ccco1 | 0 | 0 | 4 | 16* | 1 | 7.4* | 17* | 1 | LXR ag=1;hcDAF12 conf=6.6*
O=C(O)c1ccccc1C(=O)Nc1ccccc1NC(=O)c1ccccc1C(=O)O | 0 | 3 | 3 | 15* | · | 7.0* | 13* | 1 | LXR ag=0;hcDAF12 conf=0
SMILES | ssDAF12 agonist | GAA850 FXN act | DAX1 inh-1 | hgDAF12 agonist | DAX1 inh-2 | hcDAF12 agonist | hgDAF12 ag | LXR ag 2 | others
COc1cccc(-c2noc(-c3cccs3)n2)c1 | 1.4* | 5 | 4.0* | 15* | 2 | 6.9* | 21* | 1 | LXR ag=2;hcDAF12 conf=11*
O=C(Nc1nc2ncccn2c1-c1ccc(F)c(F)c1)c1ccccc1 | -1 | · | -2 | 2 | · | 2 | · | ·
Cc1ccc(Nc2nc(CSc3nnc(-c4ccncc4)n3C)cs2)cc1 | 0 | 6 | 4 | 16* | -2 | 7.3* | 15* | 0 | LXR ag=1;hcDAF12 conf=4
Cc1ccccc1-c1nnc(-c2ccccc2)o1 | 1 | 3 | 2 | 14* | 3 | 7.8* | 17* | 1 | LXR ag=1;hcDAF12 conf=9.3*
O=S(=O)(Nc1nc2ccccc2nc1N1CCc2ccccc2C1)c1ccc(Cl)cc1 | 2.5* | 5 | 4.3* | 20* | 0 | 16* | 24* | 1 | LXR ag=0;hcDAF12 conf=6.3*
COc1cccc(NC(=O)c2c(F)cccc2F)c1 | -1 | 1 | 1 | 7 | -1 | 1 | · | ·
O=C(NCCCc1ccccc1)[C@H](CO)NC1(C(=O)NCCc2c[nH]c3ccccc23)CCCCC1 | 0 | · | · | -1 | · | -2 | · | ·
COCc1nnc(NC(=O)c2ccc(OC)cc2OC)s1 | 0 | 5 | 2 | 15* | 0 | 6.8* | 12* | 1 | LXR ag=1;hcDAF12 conf=4
O=C(NC1CCCCC1)C(c1ccccc1F)n1c(=O)c(-c2ccco2)nc2ccccc21 (stereo not given) | -1 | · | 0 | -2 | · | -1 | · | ·
COc1cccc(C(=O)Nc2nc(C)cs2)c1 | 0 | -1 | 2 | 15* | 1 | 2 | 14* | 1
C/C(N)=C(/C#N)C(=O)CSc1nnc(-c2ccccc2Br)o1 | 0 | 2 | 3.8* | 14* | 0 | 3 | 17* | 1
O=C(NCCN1CCC(n2c(=O)[nH]c3ccccc32)CC1)c1c(F)cccc1F | -1 | · | -1 | -2 | · | -2 | · | ·
COc1cccc(-c2cc(C(=O)N3CCOCC3)no2)c1 | 0 | 3 | 2 | 10 | 1 | 3 | · | ·
O=C(Nc1cnc2ccccc2c1)c1ccco1 | 0 | 1 | 3 | 15* | 0 | 7.1* | 18* | 1 | LXR ag=2;hcDAF12 conf=4
CN(c1ccc(OCC(=O)OCC(=O)c2c(N)n(C)c(=O)n(C)c2=O)cc1)S(=O)(=O)c1ccc2ccccc2c1 | -1 | 2 | 0 | 0 | 1 | -2 | · | ·

Compound activity as filed in PubChem BioAssay.
